High-throughput results: PubChem BioAssay, Broad Institute
Compounds with a hit are over-represented: about 3.1% of the library has one in this group of screens.
RAD54 branch = blocks human RAD54 Holliday junction branch migration; FAM/BHQ fluorescence; inhibition, % at 10.4 µM; 360,000 compounds, 0.14% hits; AID 602329;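 active = mean normalized replicate activity at least 40 and at least half of replicates scoring 40 or more; inconclusive = only one of the two criteria met; inactive = mean below 40 and under half of replicates reaching 40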;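 note: inhibitors cause a drop in the FAM fluorescence signal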
Target sequence (Q92698 whole entry, looked up): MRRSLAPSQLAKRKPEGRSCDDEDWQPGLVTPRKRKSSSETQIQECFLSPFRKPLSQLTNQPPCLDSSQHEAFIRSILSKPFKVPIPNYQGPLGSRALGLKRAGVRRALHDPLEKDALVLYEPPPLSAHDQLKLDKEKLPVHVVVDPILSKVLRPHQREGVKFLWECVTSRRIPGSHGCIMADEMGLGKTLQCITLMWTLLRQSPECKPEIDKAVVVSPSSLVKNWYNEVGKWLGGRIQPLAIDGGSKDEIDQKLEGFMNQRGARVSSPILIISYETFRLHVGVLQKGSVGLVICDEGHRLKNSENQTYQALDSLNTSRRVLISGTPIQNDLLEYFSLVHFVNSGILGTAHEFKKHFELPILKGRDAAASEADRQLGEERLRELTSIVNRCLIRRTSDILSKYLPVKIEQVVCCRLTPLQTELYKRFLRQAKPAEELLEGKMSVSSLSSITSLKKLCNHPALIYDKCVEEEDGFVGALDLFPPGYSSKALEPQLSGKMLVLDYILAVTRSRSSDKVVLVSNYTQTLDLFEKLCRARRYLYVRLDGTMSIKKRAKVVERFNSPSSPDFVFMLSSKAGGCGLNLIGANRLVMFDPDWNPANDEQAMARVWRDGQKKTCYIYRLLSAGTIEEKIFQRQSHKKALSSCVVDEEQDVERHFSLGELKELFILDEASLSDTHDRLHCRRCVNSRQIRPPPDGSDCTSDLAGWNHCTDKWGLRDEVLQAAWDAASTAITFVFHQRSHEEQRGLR
INS-1E GSIS act = GLuc luminescence reporter in INS-1E cells, primary screen for activators of glucose-dependent secretion of insulin | activation, % at 16.6 µM | INS-1E GLuc reporter insulin secretion, 2-3 h | 370,000 compounds, 0.61% hits;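 active = lowest replicate activation of at least 40%, so every replicate reaches that level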
DENV2 CPE rescue = DENV2-induced cell death inhibition. AID 651640. DENV2-infected cells, cytopathic effect rescue, plate reader. CPE inhibition, % at 9.99 µM. 350,000 compounds, 1.7% hits; in the data active = CPE inhibition above about 20%, passing the limit was not always enough; inconclusive = no clear call, values can overlap the other calls; tested in BHK-21 cells
RAD52 anneal inh = RAD52 (human) annealing inhibition; P43351; recombinant RAD52 DNA annealing, FRET fluorescence; inhibition, % at 18.7 µM; 360,000 compounds, 0.46% hits;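 active = every replicate showing at least 50% inhibition; inconclusive = mean inhibition at least 50% but not in every replicate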
AF4-AF9 inh = inhibitors of human MLL-AF4/AF9 interaction | P42568 | 350,000 compounds, 0.47% hits | inhibition, % at 10 µM | AlphaScreen, biotin-AF4 peptide binding to FLAG-AF9;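 active = every replicate reaching a set inhibition limit, whatever the replicate mean, cut at about 25% in these data; inconclusive = mean inhibition reaches that limit but some replicates miss it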
dFosB act-1 = mouse delta FosB homodimer activation; P13346; purified delta FosB, TAMRA-CDK5 oligo fluorescence polarization; percent of positive-control signal above neutral wells; activation, % at 25 µM; 340,000 compounds, 0.99% hits; AID 493131;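 active = mean activation above about 17%, with every replicate also reaching it, limit read from the data, passing the limit was not always enough; inconclusive = only one of the two conditions met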
dFosB act-2 = delta FosB (mouse) homodimer activation; shares compounds with dFosB act-1; purified delta FosB, TAMRA-CDK5 oligo fluorescence polarization; normalised: neutral wells 0, positive control 100; activation, % at 24.9 µM; 2,400 tested, under 10 active; AID 588690;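 active = highest replicate activation at or above 34% and every replicate reaching that threshold; inconclusive = meets only one of the two criteria; inactive = meets neither criterion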;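 note: higher polarization means more probe DNA bound by delta FosB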
Each line names hits and unclear results; the compound was inactive in the other large screens (follow-up assays come after a bar, where shown).

CN1C(=O)c2cc(NC(=O)c3ccc4c(c3)OCO4)ccc2OC[C@H]2O[C@H](CC(=O)O)CC[C@H]21	none (no result: dFosB act-1)
O=C(O)C[C@@H]1C=C[C@@H](NC(=O)Nc2ccccc2)[C@H](CO)O1	none (no result: dFosB act-1)
Cc1ccc(-n2nc3c(=O)n(CC(=O)NCc4ccccc4)nc(C)c3c2C)cc1	dFosB act-1 20.8 | dFosB act-2 inactive
O=C(Cn1c(=O)oc2cc(S(=O)(=O)N3CCCC3)ccc21)NC1CCCc2ccccc21 (stereo not drawn)	dFosB act-1 26.2 | dFosB act-2 inactive
CCOc1ccc(S(=O)(=O)Nc2nc3ccccc3nc2-n2ccc(=NC(=O)c3cccs3)cc2)cc1	dFosB act-1 39.6 (no result: RAD54 branch) | dFosB act-2 inactive
COc1ccc(C(=O)Sc2ccc(Cl)cc2)cc1OC	dFosB act-1 21 (no result: INS-1E GSIS act, DENV2 CPE rescue, RAD52 anneal inh, AF4-AF9 inh) | dFosB act-2 inactive
CC(=O)N1[C@@H](CO)[C@@H]2c3ccccc3N(S(=O)(=O)c3ccc(F)cc3)C[C@@H]21	none (no result: DENV2 CPE rescue, RAD52 anneal inh, AF4-AF9 inh, dFosB act-1)
N#Cc1ccsc1NC(=O)COC(=O)c1ccc(NC(N)=O)cc1	none
O=C(Nc1cccc(-c2nc3cccnc3s2)c1)c1ccc(Cl)nc1	dFosB act-1 27 (no result: DENV2 CPE rescue) | dFosB act-2 inactive
COc1ccc(/C=N/NC(=O)c2ccc(Cl)cc2)cc1Cn1cc(Cl)cn1	dFosB act-1 40 (no result: RAD54 branch) | dFosB act-2 inactive
CN(C)C=Nc1ncc2c3ccccc3n(CCN(C)C)c2c1C#N	RAD54 branch 88.1, dFosB act-1 33.5 (no result: INS-1E GSIS act, DENV2 CPE rescue, RAD52 anneal inh, AF4-AF9 inh) | dFosB act-2 inactive
CCOC(=O)C(=C1Nc2ccccc2N1)n1c(-c2ccco2)nc2ccccc21	none (no result: RAD54 branch, dFosB act-1)
NS(=O)(=O)c1ccc(NC(=O)c2ccc(-c3ccccc3)cc2)cc1	none (no result: RAD54 branch)
CCN(CC)S(=O)(=O)c1ccc(Cl)c(NC(=O)c2cc(Cl)cc(Cl)c2)c1	dFosB act-1 54 (no result: RAD54 branch) | dFosB act-2 inactive
O=C(Nc1ncc(Cc2ccccc2Cl)s1)c1ccc(-c2cccc([N+](=O)[O-])c2)o1	dFosB act-1 22 (no result: DENV2 CPE rescue, RAD52 anneal inh, AF4-AF9 inh) | dFosB act-2 inactive
Nc1ccc(S(=O)(=O)Nc2nccc(/C=C/c3ccc(Cl)cc3Cl)n2)cc1	dFosB act-1 40 | dFosB act-2 inactive
NC(=O)CC(NC(=O)c1ccc(Br)cc1)c1ccc(NC2CCCCC2)c([N+](=O)[O-])c1 (stereo not drawn)	DENV2 CPE rescue inconclusive, dFosB act-1 42 (no result: INS-1E GSIS act) | dFosB act-2 inactive
OCCN1CCN(c2ncnc3c2ncn3[C@H]2CN(Cc3ccc(Cl)cc3)C[C@@H](CO)O2)CC1	none (no result: dFosB act-1)
Cc1noc(C)c1NC(=O)Nc1ccc2c(c1)CC(=O)N([C@H](C)CO)C[C@@H](C)[C@H](CN(C)C(=O)Nc1ccc3c(c1)OCO3)O2	none (no result: dFosB act-1)
CO[C@H]1CN(C)C(=O)c2ccc(NC(=O)c3ccno3)cc2OC[C@@H](C)NC[C@@H]1C	none (no result: RAD54 branch, DENV2 CPE rescue, RAD52 anneal inh, AF4-AF9 inh, dFosB act-1)
COc1ccc(/C=N/Nc2nc(Nc3ccccc3)nc(N3CCCC3)n2)cc1[N+](=O)[O-]	dFosB act-1 62.0 | dFosB act-2 inconclusive
Cc1cc(C)c(-c2cc(NC(=O)COC(=O)c3ccc(NC(=O)CC#N)cc3)n(-c3ccccc3)n2)cc1C	dFosB act-1 51 | dFosB act-2 inactive
Cc1ccc(-n2nc3c(=O)n(CC(=O)NCCc4ccc(Cl)cc4)nc(C)c3c2C)cc1	dFosB act-1 50.6 | dFosB act-2 inactive
Cc1ccccc1-c1ccc2c(c1)O[C@H](CN(C)Cc1ccc(C(=O)O)cc1)[C@H](C)CN([C@H](C)CO)S2(=O)=O	none (no result: dFosB act-1)
COc1ccc(OCCSCc2nnc(NC(=O)Nc3ccc(Cl)cc3)s2)cc1	dFosB act-1 24 (no result: RAD54 branch, INS-1E GSIS act) | dFosB act-2 inactive
Cc1nn2c(COc3ccc(NC(=O)c4ccccc4Cl)cc3)nnc2c2ccccc12	dFosB act-1 25.5 (no result: DENV2 CPE rescue, RAD52 anneal inh, AF4-AF9 inh) | dFosB act-2 inactive
COc1ccc(CN(C)C[C@@H]2Oc3ccc(NC(=O)NC(C)C)cc3C(=O)N([C@H](C)CO)C[C@@H]2C)cc1	none (no result: dFosB act-1)
Cc1cc(NC(=O)c2cncc(Br)c2)ccc1NC(=O)c1cc2ccccc2o1	dFosB act-1 58 | dFosB act-2 inactive
O=[N+]([O-])c1ccc2[nH]c3nc4ccccc4nc3c2c1	dFosB act-1 37.7 | dFosB act-2 inactive
O=C(Nc1cccc2ccccc12)/C(=C/c1cccc([N+](=O)[O-])c1)NC(=O)c1cccs1	dFosB act-1 24 (no result: DENV2 CPE rescue, RAD52 anneal inh, AF4-AF9 inh) | dFosB act-2 inactive
Cc1cccc(C(=O)Oc2ccc(/C=N/NC(=O)c3ccc(O)cc3)cc2)c1	dFosB act-1 34 | dFosB act-2 inactive
CC(=O)OCCCNc1cc(Sc2nc3ccccc3s2)c2nonc2c1[N+](=O)[O-]	none (no result: INS-1E GSIS act, DENV2 CPE rescue, RAD52 anneal inh, AF4-AF9 inh)
CCOc1cc(/C=N/Nc2nc3ccccc3[nH]2)cc(Br)c1OCC(=O)N(C)C	dFosB act-1 22 | dFosB act-2 inactive
COc1ccc(/C=C2\SC(=O)N(CC(=O)Nc3ccc(O)cc3)C2=O)cc1OC	dFosB act-1 24.5 | dFosB act-2 inactive
C[C@H]1CCCCO[C@H](CN(C)S(=O)(=O)c2ccc(F)cc2)[C@@H](C)CN([C@@H](C)CO)C(=O)c2cc(NS(=O)(=O)c3cccs3)ccc2O1	none (no result: dFosB act-1)
C[C@@H]1CCCCO[C@@H](CN(C)C(=O)c2ccccc2)[C@@H](C)CN([C@@H](C)CO)C(=O)c2cc(NS(C)(=O)=O)ccc2O1	none (no result: dFosB act-1)
O=C(NCc1ccccc1)[C@@H]1[C@@H](CO)[C@@H]2Cn3c(ccc(-c4cccc(F)c4)c3=O)[C@H]1N2	none (no result: dFosB act-1)
O=c1[nH]c(SCc2ccc(F)cc2)nc2c1cnn2-c1ccc(F)cc1	dFosB act-1 35 (no result: INS-1E GSIS act) | dFosB act-2 inactive
COc1ccc(CNCCC(c2ccccc2)C2CCOC(C)(C)C2)cc1 (stereo not drawn)	none (no result: RAD54 branch)
C[C@H]1CN(C)C(=O)c2ccccc2O[C@@H]1CN(C)C	none (no result: RAD54 branch, DENV2 CPE rescue, RAD52 anneal inh, AF4-AF9 inh, dFosB act-1)
CCCNC(=O)N1CC2(C1)CN(C(=O)NC(C)C)[C@H](CO)c1c2c2ccc(OC)cc2n1C	none (no result: RAD54 branch, RAD52 anneal inh, dFosB act-1)
CC(C)c1ccc(NC(=O)[C@H](NC(=O)[C@@H]2Cc3ccccc3CN2)c2ccccc2)cc1	DENV2 CPE rescue 56.7, dFosB act-1 56.5 (no result: RAD54 branch) | dFosB act-2 inactive
NCCCCCNC(=O)[C@@H]1C[C@@H]2C(=O)N[C@@H](Cc3ccccc3)C(=O)N2[C@@H]1c1cccc(OCCO)c1	none (no result: RAD54 branch, INS-1E GSIS act, dFosB act-1)
COc1cc(S(=O)(=O)Nc2ccc(C)cc2)ccc1N=Cc1c(C)c(C#N)c(=O)n(C)c1O	dFosB act-1 128 (no result: RAD54 branch) | dFosB act-2 inactive
Cc1ccccc1-c1ccc(C2[C@H]3CNC[C@@H]2N3C(=O)Nc2ccc(Cl)cc2)cc1 (stereo partly drawn)	none (no result: RAD54 branch, RAD52 anneal inh, AF4-AF9 inh, dFosB act-1)
C/C(=N/Oc1nc(C)cc(C)n1)c1ccccc1	none (no result: INS-1E GSIS act, DENV2 CPE rescue, RAD52 anneal inh, AF4-AF9 inh)
COc1cc(/C=N/Nc2nc(Nc3ccccc3)nc(N3CCOCC3)n2)ccc1OC(=O)c1ccco1	dFosB act-1 53.8 (no result: RAD54 branch) | dFosB act-2 inactive
CC1(C)N=C(N)N=C(N)N1c1ccccc1	none (no result: INS-1E GSIS act, DENV2 CPE rescue, RAD52 anneal inh, AF4-AF9 inh)
COc1ccc(NC(=O)C2CCN(S(=O)(=O)c3cccc4cccnc34)CC2)cc1OC	none
COc1ccc(CN(C)C[C@H]2Oc3ccc(NS(=O)(=O)c4ccccc4)cc3CC(=O)N([C@@H](C)CO)C[C@H]2C)cc1	none (no result: dFosB act-1)
